# TNAP act mid DEA: human TNAP activation, intermediate phosphate acceptor. P05186. purified TNAP, CDP-star luminescence, 100 mM DEA, 30 min; active compounds read high; scale: 0 levamisole-inhibited, 1 vehicle-only enzyme. activation factor at 20 µM. 64,000 tested, under 10 active. AID 813;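 active = activation factor of at least 2 at 20 µM, relative to controls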
# S1P1 ag pot: activates or potentiates agonism at human S1P1 receptor | activation, % at 9.5 µM | S1P1 CRE-bla cells, forskolin, beta-lactamase FRET, potentiator mode; S1P1 agonist co-added at EC20, 2 nM; 100% = saturating reference agonist, 0% = basal | AID 449 | 0.57% of 56,000 active | P21453;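 active = activation above a cutoff set at the mean activation of all tested compounds plus 3 SD, cut at about 54% in these data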;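 also: forskolin at 4 µM as EC80 and the EC20 agonist is SEW2871; 100% = SEW2871 at its EC100 plus forskolin at EC80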
# Hsp90 inh: displaces geldanamycin probe from tumor Hsp90 | 0.35% of 64,000 active | NCI-N417 lysate Hsp90, Cy3B-geldanamycin FP displacement | P07900 | AID 429 | inhibition, % at 30 µM;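 active = inhibition above 50%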;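 also: 0% = tracer plus lysate wells and 100% = tracer alone without lysate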
# SK-BR-3 tox 24h: SK-BR-3 proliferation inhibitors; SK-BR-3 viability, CellTiter-Glo ATP luminescence, 24 h; active compounds read low; viability, % at 10 µM; 0.47% of 41,000 active; AID 847;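 active = viability at or below the median of all test compounds minus 3 SD, in both replicates if run twice, cut at about 45% in these data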;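 also: 100% = median untreated cell wells and 0% = median positive control drug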
# Her2 expr inh: lowers expression of human Her2 kinase. SKBR-3 HER2 protein level, AlphaScreen, 18-24 h; active compounds read low. HER2 level % of control, % at 10 µM. 0.69% of 65,000 active. AID 645;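 active = HER2 level under 5% of the carrier-only control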;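 also: 100% = DMSO carrier and 0% = 500 nM PU-H71 HSP90 inhibitor; lower value means stronger loss of Her2 protein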
# BAP1 inh: blocks human BAP1 ubiquitin-AMC hydrolysis | Q92560 | recombinant BAP1, Ub-AMC hydrolysis fluorescence kinetic; active compounds read low | activity remaining (% of control), % at 20 µM | 0.48% of 72,000 active;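 active = activity remaining at or below 50% of control, provided the compound also passes the data quality filters; inactive = the rest, including low values that fail the filters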;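 also: 100% = DMSO wells rate and 0% = substrate alone blank rate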
# * hit, by the source's call; . = no result shown. This is a sample that favours compounds with a hit; in the whole collection about 1.9% have one here.
SMILES,TNAP act mid DEA,S1P1 ag pot,Hsp90 inh,SK-BR-3 tox 24h,Her2 expr inh,BAP1 inh
O=C(CCN1CCN(c2ccccc2F)CC1)c1ccc(Br)cc1,0.9,-2,-1,.,-16*,96
Cc1cc(N2CCN(c3nc4ccccc4s3)CC2)n2ncnc2n1,1,58*,-5,.,95,104
CCCS(=O)(=O)N1CCC(C(=O)N2CCC(Cc3ccccc3)CC2)CC1,1,1,-1,.,-27*,93
COc1cc2[nH]c(=O)n(CCC(=O)N3CCN(c4cc(Cl)ccc4C)CC3)c(=O)c2cc1OC,1,.,.,8.5*,-23*,.
CCOc1ccc(C(c2nnnn2Cc2ccccc2)N2CCN(C(=O)c3ccco3)CC2)cc1 (stereo unspecified),0.9,0,-4,41*,118,97
CC1=C(C#N)C(c2cn(-c3ccccc3)nc2-c2cccs2)C(C#N)=C(C)N1,0.9,16,-6,.,92,.
CCN1CCc2c(sc(N)c2C#N)C1,0.9,.,-51,82,63,129
CCCCNC(=O)OCCNC(=O)NC,0.9,-2,2,77,-55*,76
C=CCn1c(NC)cc(=O)n(C)c1=O,1.1,-2,-5,.,95,105
CCCS(=O)(=O)N1CCCC(C(=O)N2CCC(Cc3ccccc3)CC2)C1 (stereo unspecified),1,-3,0,.,123,100
O=C(NCc1cccs1)c1nc2c(nnn2Cc2ccccc2Cl)c(=O)[nH]1,0.9,-13,-2,22*,0.0*,81
CCCC(=O)N(c1ccc(OC)cc1)C1C=CS(=O)(=O)C1 (stereo unspecified),0.9,-2,-3,.,109,100
COc1c(Cl)cc(Cl)cc1C(=O)Nc1ccccc1N1CCN(C(C)=O)CC1,0.9,-22,1,77,73,66
CCOc1ccccc1NC(=O)Cn1nnc(-c2ccc(OCC)c(OCC)c2)n1,0.9,-11,0,97,-20*,84
O=C(C1CCCN1S(=O)(=O)c1cccc2cccnc12)N1CCn2c1nc1ccccc12 (stereo unspecified),0.9,11,-3,.,69,79
N#Cc1c(N)sc(=S)c2c1CCN(Cc1ccccc1)C2,0.8,0,-3,.,0.0*,102
Cc1cc(C(=O)CSc2nnc(-c3cccnc3)n2-c2ccccc2F)c(C)n1C,0.9,101*,-6,.,75,101
O=C(Nc1ncc(Br)s1)C(Cc1ccccc1)n1cccc1 (stereo unspecified),0.9,99*,-6,.,25,65
c1ccc(-c2csc(Nc3cccnc3)n2)nc1,1,-26,-9,75,38,118
COc1cc2c(cc1OC)C(c1cccs1)NCC2 (stereo unspecified),0.9,.,.,95,62,.
CCc1ccc(NC(=O)c2cc(-c3ccco3)on2)cc1,0.8,56*,-2,97,79,75
Cc1cc(C)nc(N2CCC(C(=O)NCc3cccc(C(F)(F)F)c3)CC2)n1,0.9,31,2,40*,100,118
O=C(CCC(=O)N1CCCC1)Nc1nnc(C(F)(F)F)s1,0.9,-11,-1,88,97,104
CCOC(=O)c1[nH]cc(-c2ccccc2)c1N1CCOCC1,0.8,12,0,98,99,92
O=C(c1ccco1)N1CCN(C(=O)C2CCN(S(=O)(=O)c3cccs3)CC2)CC1,1,1,0,89,85,105
SMILES,TNAP act mid DEA,S1P1 ag pot,Hsp90 inh,SK-BR-3 tox 24h,Her2 expr inh,BAP1 inh
Cc1ccc(CNc2ccc(O)cc2)cc1,1,-4,56*,68,120,121
Cc1onc(-c2ccccc2)c1C(=O)OCC(=O)c1ccccc1,0.8,-11,1,134,109,97
COc1ccc(N2CSC3=C(C#N)C(c4ccc(OC)c(OC)c4)CC(=O)N3C2)c(OC)c1 (stereo unspecified),1,-11,77*,.,83,83
CCc1nc2nc(C)cc(Nc3cccc(C(F)(F)F)c3)n2n1,1,-39,-3,84,88,96
N#Cc1nc(COc2ccc(Cl)cc2Cl)oc1N1CCN(c2ccccc2)CC1,0.9,69*,-1,81,94,.
CCCCS(=O)(=O)/C=C\C=C/S(=O)(=O)CCCC,1,.,.,38*,-17*,.
COc1ccccc1OCc1ccc(C(=O)NC(C)(C)C)o1,0.9,11,-7,75,74,98
CC(C)N1CCC2(CC1)N=C(c1ccc3c(c1)OCO3)CC(c1cc(Cl)ccc1O)N2 (stereo unspecified),0.9,4,-1,.,-18*,110
CC(C)CCn1c(SCc2ccc(Cl)cc2)nc2c1c(=O)[nH]c(=O)n2C,0.9,-39,-4,80,44,87
CSc1nnc(Cn2c(=O)sc3ccccc32)n1-c1cccc(Cl)c1,1,-2,2,.,95,93
O=C(CCN1CCN(c2ccccc2F)CC1)Nc1ccccc1F,1,-24,-6,.,117,81
O=C(CSc1nnc(CNc2ccccc2)o1)N1CCc2ccccc21,1,8,0,88,76,91
Oc1cc2c(cc1O)C(c1ccccc1)CNCC2 (stereo unspecified),.,.,64*,.,.,90
COc1cccc2cc(C(=O)NCCCN3CCOCC3)c(=O)oc12,.,.,.,.,.,78
COc1ccc(OC)c(NC(=O)CN(c2ccc(OC)c(Cl)c2)S(C)(=O)=O)c1,0.9,-7,0,36*,95,133
CCOC(=O)c1[nH]c2ccc(F)cc2c1NC(=O)CN1CCN(C/C=C/c2ccccc2)CC1,0.9,-20,-3,77,40,90
COc1ccc(C(=O)c2no[n+]([O-])c2C(=O)c2ccc(OC)cc2)cc1,0.9,-7,-5,75,-22*,53
Cc1cc2n(n1)C(c1ccc(O)cc1)Nc1ccccc1-2 (stereo unspecified),0.9,2,-3,95,81,68
CCOc1cccc2cc(-c3nnc(NCc4ccco4)s3)c(=O)oc12,1,18,-2,.,41,78
CCOC(=O)C1=C(C)Nc2nnnn2C1c1cccc(OC)c1OC (stereo unspecified),1,-1,-6,83,93,92
COc1cc(Cn2c(-c3nonc3N)nc3ccccc32)ccc1C,0.9,31,1,35*,34,66
Cc1ccc(S(=O)(=O)N2CCN(C(=O)N3CCOCC3)C2c2ccc(N(C)C)cc2)cc1 (stereo unspecified),0.8,17,-1,97,118,82
CCc1ccc(S(=O)(=O)NCCc2csc(-c3ccccc3)n2)s1,.,65*,-6,75,81,98

# From PubChem
